# Most compounds without a hit are left out; they make up all but 6.2% or so of the library.
# FMDV inh: foot and mouth disease virus antiviral activity | FMDV antiviral cell-based qHTS | Potency, µM (doses to about 57.9 µM), inactives show at the top dose activity change, negative = inhibition, most hits filed as inhibitors | hit rate 1.2% among 410,000; calls by dose curve; tested in HEK293T cells; also: read-out not given here; potency is read from the fitted curve at half-maximal effect; nearly all actives have a fitted effect of over 45% in size
# HCMV antiviral: inhibitors of human cytomegalovirus | HFF cells, HCMV-luciferase reporter, 72 h; active compounds read low | activity change, negative = inhibition, % at 57.5 µM | hit rate 4.5% among 410,000 | AID 1259415; in the data active = activity change below about -60%; inconclusive = no clear call, values can overlap the other calls; inactive = above about -39%
#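 Two compound doses tested in HFFs infected with HCMV-luciferase, MOI 1 PFU/cell, 72 h at 37C. Lysate luminescence read with OneGlo; data normalized against buffer-only and 10uM Salinomycin inhibitor controls.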
# MARV entry inh: inhibitors of Marburg virus binding or cell entry; Marburg virus pseudotyped entry inhibition, cell reporter; Potency, µM (top dose mostly 37.8 µM), for the others: top-dose activity change, negative = inhibition, usual class: inhibitors; hit rate 1.8% among 300,000; AID 540276; calls by dose curve; tested in HEK293 cells; also: potency is read from the fitted curve at half-maximal effect
# Lassa entry inh: blocks Lassa virus binding to or entry into cells. AID 540256. hit rate 1.2% among 300,000. Potency, µM (titrated, usually from 37.9 µM), for inactives: at the top dose activity change, negative = inhibition, hits mostly inhibitors. Lassa virus pseudotype entry inhibition, cell reporter; calls by dose curve; tested in HEK293 cells; also: potency is read from the fitted curve at half-maximal effect; nearly all actives have a fitted effect of over 50% in size
# Active calls of the source: *; ? = inconclusive; · = no result given; + = active, no number; ! = not confirmed by another sample; [ ] = remark or other dose. % is scaled to controls: 0 for no effect and ±100 for the full control effect.
SMILES,FMDV inh,HCMV antiviral,MARV entry inh,Lassa entry inh
O=C(CCCN1C(=O)/C(=C\c2cccs2)SC1=S)Nc1ccccc1O,3%,-93*,·,·
O=S(=O)(NCc1ccccc1)c1cccc2nsnc12,13%,9,16%[46.1 µM],0%[46.1 µM]
CCc1ccc(N2CC(C(=O)Nc3ccc(OC)c(S(=O)(=O)N4CCOCC4)c3)CC2=O)cc1 (stereo not drawn),-19%,1,·,·
CCN1CCN(c2cc(C)c3cc(NC(=O)c4ccncc4)ccc3n2)CC1,-18%,14,·,·
O=C(Nc1ccncc1)c1ccc2c(c1)C(=O)N(C1CCCCC1)C2=O,14µM*,-30,?,-26%
CCOC(=O)C1(CCOc2ccccc2)CCN(Cc2cc(OC)c3c(c2)OCO3)CC1,?,?,2.8µM*,?
O=C(CCNNC(=O)c1ccncc1)NCc1ccccc1,-25%,-103*,?,?
COc1ccc(/C=C/C(=O)NC(=S)Nc2ccccn2)cc1,68%,47,·,·
COc1ccc([N+](=O)[O-])cc1NC(=O)COC(C)=O,-10%,30,·,·
COCc1cc(CN2CCN(C)CC2)c(O)c2ncccc12,-9%,?,?,?
Cn1c(N)c(C(=O)Nc2ccc(-c3ccccc3)cc2)sc1=S,?,-76*,·,·
CCO[C@H]1OC(C(=O)N2CCN(Cc3ccccc3)CC2)=C[C@@H](c2ccc(C(F)(F)F)cc2)[C@@H]1CCCO,-17%,-86*,·,·
COC(=O)CCn1c(C)cc(C(=O)COc2ccccc2C(N)=O)c1C,16µM*,10,?,-32%
COCCn1c(C)cc(C(=O)COC(=O)c2cncc(Br)c2)c1C,-6%,-21,?,0%
Cc1c(/C=N/NC(=O)c2ccccc2O)c2ccccn2c1C(=O)c1ccc(F)cc1,25µM*,-19,11µM*,?
CSc1nc(N)nc2c1ncn2CC(=O)NCCCN1CCCC1=O,-20%,-18,·,·
Cc1ccccc1CNC(=O)C1CCCN(c2nnc(C)c3c(C)n(-c4ccccc4)nc23)C1 (stereo not drawn),19%,-101*,·,·
N#Cc1ccc(CSc2nnc(-c3ccncc3)o2)cc1,-10%,?,0%[46.1 µM],-25%[46.1 µM]
CCCC(=O)Nc1nc2ccc(OC)cc2s1,47%,-40,·,·
Cc1c(Cl)cccc1NC(=S)NCCc1ccc(S(N)(=O)=O)cc1,-5%,-80*,?,-12%[46.1 µM]
O=C(NN1C(=O)NC2(CCCCC2)C1=O)c1cc(F)cc(F)c1,16%,-18,?,0%
CN(C)C(CNC(=O)c1ccc(-c2ccccc2)cc1)c1ccccc1 (stereo not drawn),-7%,-2,11µM*,-22%
O=[N+]([O-])c1ccc(Cl)c(/C=N/n2c(-c3ccncc3)n[nH]c2=S)c1,-6%,-67*,18%[46.1 µM],2%
CCN(CC)CCN1C(=O)C(O)=C(C(=O)c2ccco2)C1c1ccccn1 (stereo not drawn),8%,4,16%[46.1 µM],?
Cc1ccccc1C(=O)O/N=C/c1c(N2CCOCC2)n(C)c2ccccc12,?,-99*,?,-16%
SMILES,FMDV inh,HCMV antiviral,MARV entry inh,Lassa entry inh
COc1ccc(-n2c(SCC(=O)NCc3cccs3)nc3[nH]ncc3c2=O)cc1,13%,38,·,·
CCc1nc(Nc2ccc(OC)c(OC)c2)c2nnn(Cc3ccccc3Cl)c2n1,25µM*,?,?,?
COc1ccc(CCNS(=O)(=O)c2ccc(S(=O)(=O)N3CCCC3)cc2)cc1OC,·,-30,-30%,-26%
Cc1ccc(NC(=O)c2cc(-c3ccc(C)o3)nc3ccccc23)cc1,·,18,-20%,13%
CCCNC(=O)COC(=O)c1ccccc1C(=O)c1ccc(Cl)c([N+](=O)[O-])c1,11µM*,-113*,3.2µM*,?
CC(=O)Nc1cc(-c2ccc(C(=O)NC3CC3)cc2)cn2c(-c3cccc(C(F)(F)F)c3)cnc12,25µM*,-27,·,·
CCc1ccc(NC(=O)C2CCC(CNS(=O)(=O)c3ccc4c(c3)C(C)(C)C(=O)N4C)CC2)cc1 (stereo not drawn),-20%,-12,·,-2%[46.1 µM]
O=S(=O)(c1ccccc1Cl)N1CCCC1c1nc(-c2ccc(Cl)cc2)no1 (stereo not drawn),?,-68*,?,?
CCC(=O)n1nc(-c2ccccc2)nc1SCC(=O)Nc1ccc(C)cc1,12%,17,2%,-5%
CCOC(=O)C1C(=O)CC(=O)C(C(=O)OCC)C1c1ccc(O)cc1 (stereo not drawn),-17%,16,·,·
CC(C)n1nnnc1SCC(=O)NC1CCCC1,-1%,15,16%[46.1 µM],17%
COC(=O)CC=C[C@@H](C)[C@H](OC)c1ccccc1Br,·,·,0.6µM*!,?
COc1ccc(C)cc1-n1c(SCC(=O)N2CCOCC2)nc2ccccc2c1=O,-23%,?,·,·
COC(=O)Nc1ccc(S(=O)(=O)Nc2ccc(O)cc2)cc1,·,-67*,8%,-28%
CN(C)c1ccc(/C=C2/SC(=O)N(CCN=C3NS(=O)(=O)c4ccccc43)C2=O)cc1,29%,24,20%,-24%
CCCCNc1nc(=S)n(-c2ccccc2)c(C)c1C(C)=O,-18%,-99*,?,-22%[46.1 µM]
Cc1cccc(S(=O)(=O)N(C)C[C@H]2OCc3cnnn3CCCC(=O)N([C@H](C)CO)C[C@H]2C)c1,7%,7,·,·
CC(=O)Nc1ccc(S(=O)(=O)Nc2nc3ccccc3nc2Nc2ccc3ccccc3c2)cc1,-3%,26,15%,?
COC(=O)C1=C[C@@H](C(=O)OC)[C@@H]2C3=C(C(=O)[C@]2(C)NC(=O)c2ccccc2)[C@H](C)n2c(=O)n(-c4ccccc4)c(=O)n2[C@@H]3C1,5%,-9,·,·
CCc1ccc(NC(=O)CCC(=O)c2ccc(C)cc2)cc1,6%,-5,5%[46.1 µM],28%[46.1 µM]
CCN1C(=O)c2ccccc2S(=O)c2ccc(C(=O)N3CCN(c4cccc(C)c4)C(C)C3)cc21 (stereo not drawn),?,-27,-5%[46.1 µM],?
CCOC(=O)c1cccc(N2C(N)=NC(N)=NC2(C)C)c1,-15%,?,12%,16%
Cc1nn(-c2ccc3ccccc3c2)c(=O)c2ccccc12,50%,71,·,·
COc1ccc(-c2cccc(C3CC=CC4C3C(=O)N(Cc3ccccc3)C4c3ccc(C(F)(F)F)cc3)c2)cc1 (stereo not drawn),-11%,-67*,·,·
CC(=O)Nc1cccc(C(=O)/C=C/c2cccs2)c1,?,-32,-9%,-19%
SMILES,FMDV inh,HCMV antiviral,MARV entry inh,Lassa entry inh
COc1ccc(CCN2CC3=C(C2=O)C(c2ccccc2)NC(=O)N3C)cc1OC (stereo not drawn),5%,64,-5%,-4%
Cc1ccccc1N1C(=O)NC(=O)/C(=C\c2cc(Br)c(N3CCOCC3)o2)C1=O,16µM*,52,?,3%
CCCOc1cccc(-c2cc(C(=O)N/N=C/c3cccnc3)c3ccccc3n2)c1,?,-83*,?,?
O=C(NNC1=C(C(=O)C(F)(F)F)CCC1)c1ccccc1O,-19%,55,-21%,-10%
O=C(Nc1ccc([N+](=O)[O-])cc1)Nc1ccc(OC(F)F)c(Cl)c1,25µM*,-101*,?,15µM*
O=C(Cn1ncc(Cl)c(Cl)c1=O)N1CCc2ccccc21,?,-95*,?,?
CCCCCCCn1ccc(=N)cc1,?,-91*,?,?
CCCCN1CCC(C#N)(Nc2ccccc2)CC1,10%,22,-2%,2%
CCCCn1c(=S)[nH]c2cc(S(=O)(=O)N3CCOCC3)ccc21,-18%,-3,·,·
CCCc1cc(=O)oc2c3c(cc(OCC(=O)NCC4CCC(C(=O)O)CC4)c12)OC(C)(C)CC3 (stereo not drawn),-20%,0,·,·
COCCNC(=O)C1CCCN(C(=O)c2cc(-c3cccs3)oc2C)CC1 (stereo not drawn),-21%,-67*,·,·

# Assay outcomes: PubChem, National Center for Advancing Translational Sciences (NCATS)
